Active and inactive are the calls of the source. Unless noted, calls come from the whole dose curve; as a rule, active = well fitted curve in the direction sought with a large enough effect; inactive = no such curve, though single readings can be large or run the other way.

The nature of the first experiment: qHTS Assay for Identification of Small Molecule Antagonists for NFkB Signaling Pathway. (AID 624479; calls by dose curve;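 note: pathway stimulated with TNF alpha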; note: potency is the fitted concentration of half-maximal effect). To be noted: NFkB pathway reporter cell assay, antagonist mode; series mostly up to 38.3 µM.
Take `CCc1cc(-c2n[nH]c(C)c2-c2ccc3c(c2)OCCO3)c(O)cc1O`: the Potency is 3.75 µM (active).

Turning to `COc1ccc2c(c1)CC[C@H]1[C@@H]2CC[C@]2(C)[C@@H](NCCCCCCN3C(=O)C=CC3=O)CC[C@H]12`, the Potency result is “inactive”.

For the compound `CC(C)n1c(C=C[C@H](O)C[C@H](O)CC(=O)O)c(-c2ccc(F)cc2)c2ccccc21`, the Potency entry was “inactive”.

As for `CC(C)Oc1cc(Nc2nc(N[C@@H](C)c3ccc(F)cn3)ncc2Cl)[nH]n1`, the Potency is 14.9 µM (active).

With `CCCCc1ccc(NS(=O)(=O)c2ccc(C)c(C(=O)N3CCN(c4cccc(C)c4C)CC3)c2)cc1`, the Potency is 16.8 µM (active).

In the case of `COc1cc2nccc(Oc3ccc(NC(=O)Nc4cc(C)on4)c(Cl)c3)c2cc1OC`, the Potency is 16.8 µM (active).

As for `CCN(CC)CCCCNc1nc2cc(Cl)c(Cl)cc2nc1-c1ccc(-c2cccs2)s1`, the Potency was 11.9 µM (active).

Take `CCNC(=O)c1noc(-c2cc(C(C)C)c(O)cc2O)c1-c1ccc(CN2CCOCC2)cc1`: the Potency was 0.0009 µM (active).

A further experiment can be described thus: Cell Proliferation Assay against the TMD8 Cell Line (AID 651645).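 Note: cells exposed to compound for 48 h before reading.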 To be noted: TMD8 DLBCL cell line proliferation/viability; at 46.1 µM (top of the series). In outline:
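TMD8 ABC DLBCL cells, 500 per well in phenol red-free RPMI with 5% FBS, were treated with compound by pin transfer and incubated 48 hours at 37C, 5% CO2. Viability was read by CellTiter-Glo luminescence, normalised to DMSO (100%) and 9.2 uM bortezomib (0%).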
As for `COc1ccc(CCN(C)CCCOc2ccc(S(=O)(=O)c3[nH]c4ccccc4c3C(C)C)cc2)cc1OC`, the viability (% of control) is 4.97%.

For the compound `Cc1cccc(Nc2nc(N[C@@H]3CCCC[C@H]3N)ncc2C(N)=O)c1`, the viability (% of control) was found to be 2.81%.

Consider `CCc1cc(-c2n[nH]c(C)c2-c2ccc3c(c2)OCCO3)c(O)cc1O`, for which the viability (% of control) amounted to 38.2%.

With `O=C(Nc1ccc(OC(F)(F)F)cc1)c1sccc1NCc1ccnc2ccccc12`, the viability (% of control) amounted to 9.29%.

As to `CC(C)C[C@H](NC(=O)c1cc2ccccc2s1)C(=O)N1CCN(C(=O)[C@H](CO)NS(=O)(=O)c2ccc(Cl)cc2Cl)CC1`, the viability (% of control) is -0.483%.

In the case of `CCOC(=O)[C@@H](N)CCC(=O)N[C@@H](CSCc1ccccc1)C(=O)N[C@@H](C(=O)OCC)c1ccccc1`, the viability (% of control) is 62.4%.

Regarding `CC(C)(C)c1[nH]cnc1C=c1[nH]c(=O)c(=Cc2ccccc2)[nH]c1=O`, the viability (% of control) worked out at 1.63%.

`Cc1c(C(=O)Nc2ccc(N3C[C@@H](C)O[C@@H](C)C3)nc2)cccc1-c1ccc(OC(F)(F)F)cc1`: the viability (% of control) worked out at 48.4%.

On to `CC(=O)Nc1cccc(-n2c(=O)n(C3CC3)c(=O)c3c(Nc4ccc(I)cc4F)n(C)c(=O)c(C)c32)c1`, for which the viability (% of control) was 0.993%.

For `CN(C)CCN(C)C(=O)c1ccc(NC(=O)Nc2ccc(-c3nc(N4CCOCC4)c4ccn(CC(F)(F)F)c4n3)cc2)cc1`, the viability (% of control) was 0.807%.

With `Cc1ccc(C(=O)N(CCCN)[C@@H](c2nc3cc(Cl)ccc3c(=O)n2Cc2ccccc2)C(C)C)cc1`, the viability (% of control) was found to be 0.587%.

For `COc1ccc2c(c1)CC[C@H]1[C@@H]2CC[C@]2(C)[C@@H](NCCCCCCN3C(=O)C=CC3=O)CC[C@H]12`, the viability (% of control) was determined as 15.9%.

For `CC(=O)NCCC(=O)N[C@@H](CCC(N)=O)C(=O)N[C@@H](CO)C(=O)N[C@@H](CCC(N)=O)C(=O)N[C@@H](CCC(N)=O)C(=O)N[C@H](C(=O)N[C@@H](Cc1ccccc1)C(=O)N[C@]1(C)CCCCCCC=CCCC[C@@](C)(C(=O)N[C@@H](CCC(N)=O)C(=O)N[C@@H](CC(N)=O)C(N)=O)NC(=O)[C@H](CC(C)C)NC(=O)[C@H](CC(C)C)NC(=O)[C@@H](CCCNC(=N)N)NC(=O)[C@H](Cc2c[nH]c3ccccc23)NC(=O)[C@H](CC(C)C)NC(=O)[C@H](CC(N)=O)NC1=O)[C@H](C)O`, the viability (% of control) was found to be 22.4%.

Consider `CC(C)Oc1cc(Nc2nc(N[C@@H](C)c3ccc(F)cn3)ncc2Cl)[nH]n1`, for which the viability (% of control) was 0.843%.

Take `CCCCc1ccc(NS(=O)(=O)c2ccc(C)c(C(=O)N3CCN(c4cccc(C)c4C)CC3)c2)cc1`: the viability (% of control) came out at 9.89%.

`O=C(O)Cc1cccc(OCCCN(Cc2cccc(C(F)(F)F)c2Cl)CC(c2ccccc2)c2ccccc2)c1`: the viability (% of control) was determined as 8.71%.

Turning to `COc1cc2nccc(Oc3ccc(NC(=O)Nc4cc(C)on4)c(Cl)c3)c2cc1OC`, the viability (% of control) came to 6.06%.

On to `CC1=C[C@@H]2[C@@H]([C@@H](O)C[C@@]3(C)[C@H]2C[C@@H](C)[C@]3(O)C(=O)CO)[C@@]2(C)Cc3cnn(-c4ccccc4)c3C=C12`, for which the viability (% of control) was found to be 0.486%.

`Cc1cc2c(cc1C1(c3ccc(C(=O)O)cn3)CC1)C(C)(C)CCC2(C)C`: the viability (% of control) worked out at 79.3%.

For the compound `CCN(CC)CCCCNc1nc2cc(Cl)c(Cl)cc2nc1-c1ccc(-c2cccs2)s1`, the viability (% of control) worked out at 1.61%.

With `CCNC(=O)c1noc(-c2cc(C(C)C)c(O)cc2O)c1-c1ccc(CN2CCOCC2)cc1`, the viability (% of control) worked out at 7.59%.

These data come from PubChem BioAssay (NCATS).
